In PubChem BioAssay (EPA / NIEHS):
The source made the active and inactive calls. How the source made its calls: active means hit-call score of the fitted dose curve at least 0.9, where 1 is the maximum; inactive means score below 0.9.

What was measured:
Settings in all cases: mRNA level, 48 h; actives raise or lower the signal
[1] = read-out: Broad substrate specificity ATP-binding cassette transporter ABCG2 (Homo sapiens) (UniProt Q9UNQ0); experiment: LTEA_HepaRG_ABCG2: Life Technologies and Expression Analysis (LTEA) Assay for ABC Transporter (ABCG2) using HepaRG (AID 2283465)
Procedure, shortened: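 Differentiated HepaRG cells in serum-free induction medium were exposed for 48 h, in duplicate, to eight half-log concentrations up to 100 uM in 0.5% DMSO. ABCG2 mRNA was measured by TaqMan qRT-PCR, normalized to ACTB, GAPDH and POLR2A, and fitted bidirectionally versus DMSO.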

[2] = read-out: ATP-citrate lyase (ACLY), ACLY (gene 47); experiment: LTEA_HepaRG_ACLY: Life Technologies and Expression Analysis (LTEA) Assay for ATP-citrate lyase (ACLY) using HepaRG (AID 2283466)
Procedure, shortened: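 Differentiated human HepaRG cells in serum-free induction medium exposed 48 h, in duplicate, to eight half-log concentrations from 100 uM top in 0.5% DMSO; ACLY mRNA measured by qRT-PCR, normalized to ACTB, GAPDH, POLR2A, fitted bidirectionally versus DMSO.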

[3] = read-out: Peroxisomal acyl-coenzyme A oxidase 1 (ACOX1) gene, ACOX1 (gene 51); experiment: LTEA_HepaRG_ACOX1: Life Technologies and Expression Analysis (LTEA) Assay for Peroxisomal acyl-coenzyme A oxidase 1 (ACOX1) gene using HepaRG (AID 2283467)
Procedure, shortened: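 Differentiated human HepaRG cells were exposed in duplicate for 48 h in serum-free induction medium to eight half-log concentrations up to 100 uM in 0.5% DMSO. ACOX1 mRNA was then quantified by TaqMan qRT-PCR, normalized to ACTB, GAPDH and POLR2A.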

[4] = read-out: Alkaline Phosphatase, Placental (ALPP) gene, ALPP (gene 250); experiment: LTEA_HepaRG_ALPP: Life Technologies and Expression Analysis (LTEA) Assay for Alkaline Phosphatase, Placental (ALPP) gene using HepaRG (AID 2283468)
Procedure, shortened: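 HepaRG cells plated 48 h, then exposed in duplicate for 48 h in serum-free induction medium to 8-point half-log series from 100 uM in 0.5% DMSO. ALPP mRNA by TaqMan qRT-PCR, normalized to ACTB/GAPDH/POLR2A; bidirectional fit versus DMSO.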

[5] = read-out: Bcl-2 (BAD) gene, BAD (gene 572); experiment: LTEA_HepaRG_BAD: Life Technologies and Expression Analysis (LTEA) Assay for Bcl-2 (BAD) gene using HepaRG (AID 2283469)
Procedure, shortened: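 Differentiated human HepaRG cells in serum-free induction medium were exposed in duplicate for 48 h to eight concentrations (top 100 uM, half-log steps, 0.5% DMSO). BAD mRNA was quantified by qRT-PCR normalised to ACTB, GAPDH and POLR2A, with bidirectional fitting versus DMSO.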

[6] = read-out: Bcl-2 (BAX) gene, BAX (gene 581); experiment: LTEA_HepaRG_BAX: Life Technologies and Expression Analysis (LTEA) Assay for Bcl-2 (BAX) gene using HepaRG (AID 2283470)
Procedure, shortened: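 Differentiated HepaRG cells exposed 48 h in serum-free induction medium, eight half-log concentrations from 100 uM, in duplicate, 0.5% DMSO vehicle. BAX mRNA by TaqMan qRT-PCR, normalised to ACTB, GAPDH and POLR2A.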

[7] = read-out: adenosine kinase (ADK) gene, ADK (gene 132); experiment: LTEA_HepaRG_ADK: Life Technologies and Expression Analysis (LTEA) Assay for adenosine kinase (ADK) gene using HepaRG (AID 2283471)
Procedure, shortened: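 Read-out is ADK transcript level measured by qRT-PCR and normalised to three housekeeping genes. Cells are human HepaRG, dosed for 48 h at up to 100 uM in 0.5% DMSO. Gain or loss of signal is fitted against DMSO controls.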

[8] = read-out: Alpha-fetoprotein (AFP) gene, AFP (gene 174); experiment: LTEA_HepaRG_AFP: Life Technologies and Expression Analysis (LTEA) Assay for Alpha-fetoprotein (AFP) gene using HepaRG (AID 2283472)
Procedure, shortened: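 Differentiated human HepaRG cells exposed 48 h in serum-free induction medium, 8-point half-log series from 100 uM in 0.5% DMSO, duplicate. AFP mRNA by qRT-PCR, normalized to ACTB, GAPDH, POLR2A; bidirectional fit vs DMSO.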

BCL2L11 (gene 10018) = experiment: LTEA_HepaRG_BCL2L11: Life Technologies and Expression Analysis (LTEA) Assay for Bcl-2 (BCL2L11) gene using HepaRG (AID 2283473)
Procedure, shortened: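 Differentiated human HepaRG cells were exposed 48 h in serum-free induction medium to eight half-log concentrations up to 100 uM in 0.5% DMSO, in duplicate. BCL2L11 mRNA was quantified by TaqMan qRT-PCR, normalized to ACTB, GAPDH and POLR2A; induction or repression fitted versus DMSO.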

[9] = read-out: Apolipoprotein A-V (APOA5) gene, APOA5 (gene 116519); experiment: LTEA_HepaRG_APOA5: Life Technologies and Expression Analysis (LTEA) Assay for Apolipoprotein A-V (APOA5) gene using HepaRG (AID 2283474)
Procedure, shortened: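 Differentiated HepaRG cells in serum-free induction medium, exposed 48 h in duplicate to eight half-log concentrations topping at 100 uM (0.5% DMSO). APOA5 mRNA by Fluidigm TaqMan qRT-PCR, normalized to ACTB, GAPDH and POLR2A; bidirectional fit versus DMSO.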

[10] = read-out: Apoptosis regulator Bcl-2 (Homo sapiens) (UniProt P10415); experiment: LTEA_HepaRG_BCL2: Life Technologies and Expression Analysis (LTEA) Assay for Bcl-2 gene using HepaRG (AID 2283475)
Procedure, shortened: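 Differentiated human HepaRG cells in serum-free induction medium exposed 48 h, in duplicate, to 8-point half-log series from 100 uM in 0.5% DMSO. BCL2 mRNA by qRT-PCR (TaqMan/Fluidigm), normalized to ACTB, GAPDH, POLR2A; bidirectional fit against DMSO.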

[11] = read-out: Bcl-2 (BID) gene, BID (gene 637); experiment: LTEA_HepaRG_BID: Life Technologies and Expression Analysis (LTEA) Assay for Bcl-2 (BID) gene using HepaRG (AID 2283476)
Procedure, shortened: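 Gene expression by qRT-PCR in HepaRG cells after 48 h exposure, duplicate wells, eight half-log concentrations topping at 100 uM in 0.5% DMSO. Normalized to ACTB, GAPDH, POLR2A; bidirectional fitting relative to DMSO.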

Caspase-3 (Homo sapiens) = Caspase-3 (Homo sapiens) (UniProt P42574); experiment: LTEA_HepaRG_CASP3: Life Technologies and Expression Analysis (LTEA) Assay for cysteine-aspartic acid protease (CASP3) using HepaRG (AID 2283477)
Procedure, shortened: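 Differentiated HepaRG cells, plated 48 h, were treated in duplicate in serum-free induction medium for 48 h with eight half-log concentrations up to 100 uM in 0.5% DMSO. CASP3 mRNA measured by qRT-PCR, normalized to ACTB, GAPDH, POLR2A.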

[12] = read-out: Cytochrome P450 (CYP24A1), CYP24A1 (gene 1591); experiment: LTEA_HepaRG_CYP24A1: Life Technologies and Expression Analysis (LTEA) Assay for Cytochrome P450 (CYP24A1) using HepaRG (AID 2283478)
Procedure, shortened: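 HepaRG cells plated 48 h, then exposed in duplicate in serum-free induction medium for 48 h to 8-point half-log series from 100 uM in 0.5% DMSO. CYP24A1 mRNA by Fluidigm qRT-PCR, normalized to ACTB, GAPDH, POLR2A; bidirectional fit versus DMSO.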

[13] = read-out: cysteine-aspartic acid protease (CASP8), CASP8 (gene 841); experiment: LTEA_HepaRG_CASP8: Life Technologies and Expression Analysis (LTEA) Assay for cysteine-aspartic acid protease (CASP8) using HepaRG (AID 2283480)
Procedure, shortened: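 Differentiated human HepaRG cells, plated 48 h then switched to serum-free induction medium, were exposed in duplicate for 48 h to 8 half-log concentrations up to 100 uM in 0.5% DMSO. CASP8 mRNA was quantified by qRT-PCR, normalized to ACTB/GAPDH/POLR2A.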

[14] = read-out: Cytochrome P450 (CYP2B6), CYP2B6 (gene 1555); experiment: LTEA_HepaRG_CYP2B6: Life Technologies and Expression Analysis (LTEA) Assay for Cytochrome P450 (CYP2B6) using HepaRG (AID 2283481)
Procedure, shortened: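 Differentiated human HepaRG cells in serum-free induction medium, dosed in duplicate for 48 h over 8 half-log concentrations topping at 100 uM (0.5% DMSO). CYP2B6 mRNA measured by TaqMan qRT-PCR, normalized to ACTB, GAPDH, POLR2A; bidirectional fit versus DMSO.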

[15] = read-out: Cytochrome P450 2C19 (Homo sapiens) (UniProt P33261); experiment: LTEA_HepaRG_CYP2C19: Life Technologies and Expression Analysis (LTEA) Assay for CYP2C19 using HepaRG (AID 2283482)
Procedure, shortened: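 Differentiated HepaRG cells in serum-free induction medium exposed 48 h in duplicate, 8 concentrations from 100 uM by half-log steps in 0.5% DMSO. CYP2C19 mRNA measured by TaqMan qRT-PCR, normalized to ACTB, GAPDH, POLR2A. Bidirectional fit versus DMSO.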

CYP2C8 (gene 1558) = experiment: LTEA_HepaRG_CYP2C8: Life Technologies and Expression Analysis (LTEA) Assay for CYP2C8 using HepaRG (AID 2283483)
Procedure, shortened: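 Differentiated human HepaRG cells were exposed for 48 h in serum-free induction medium to eight half-log concentrations up to 100 uM in 0.5% DMSO, in duplicate. CYP2C8 mRNA was measured by TaqMan qRT-PCR, normalized to ACTB, GAPDH and POLR2A, and fitted bidirectionally against DMSO.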

Measured: AC50

Apoptosis regulator Bcl-2 (Homo sapiens), sequence (P10415 whole entry, looked up): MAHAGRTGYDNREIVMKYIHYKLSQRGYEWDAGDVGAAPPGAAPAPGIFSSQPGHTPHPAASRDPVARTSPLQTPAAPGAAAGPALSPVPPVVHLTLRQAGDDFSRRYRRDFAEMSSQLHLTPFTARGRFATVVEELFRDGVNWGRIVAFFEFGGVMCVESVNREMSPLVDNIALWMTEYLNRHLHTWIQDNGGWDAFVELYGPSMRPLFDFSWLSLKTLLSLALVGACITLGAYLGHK
Caspase-3 (Homo sapiens), sequence (P42574 whole entry, looked up): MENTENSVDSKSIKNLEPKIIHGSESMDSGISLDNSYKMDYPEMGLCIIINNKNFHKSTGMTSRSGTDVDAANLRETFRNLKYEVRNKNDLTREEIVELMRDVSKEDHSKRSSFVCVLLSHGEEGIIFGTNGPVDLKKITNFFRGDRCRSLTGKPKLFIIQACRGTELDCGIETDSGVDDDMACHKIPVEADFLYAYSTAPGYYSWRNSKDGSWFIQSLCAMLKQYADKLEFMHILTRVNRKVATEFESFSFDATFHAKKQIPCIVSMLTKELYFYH
Broad substrate specificity ATP-binding cassette transporter ABCG2 (Homo sapiens), sequence (Q9UNQ0 whole entry, looked up): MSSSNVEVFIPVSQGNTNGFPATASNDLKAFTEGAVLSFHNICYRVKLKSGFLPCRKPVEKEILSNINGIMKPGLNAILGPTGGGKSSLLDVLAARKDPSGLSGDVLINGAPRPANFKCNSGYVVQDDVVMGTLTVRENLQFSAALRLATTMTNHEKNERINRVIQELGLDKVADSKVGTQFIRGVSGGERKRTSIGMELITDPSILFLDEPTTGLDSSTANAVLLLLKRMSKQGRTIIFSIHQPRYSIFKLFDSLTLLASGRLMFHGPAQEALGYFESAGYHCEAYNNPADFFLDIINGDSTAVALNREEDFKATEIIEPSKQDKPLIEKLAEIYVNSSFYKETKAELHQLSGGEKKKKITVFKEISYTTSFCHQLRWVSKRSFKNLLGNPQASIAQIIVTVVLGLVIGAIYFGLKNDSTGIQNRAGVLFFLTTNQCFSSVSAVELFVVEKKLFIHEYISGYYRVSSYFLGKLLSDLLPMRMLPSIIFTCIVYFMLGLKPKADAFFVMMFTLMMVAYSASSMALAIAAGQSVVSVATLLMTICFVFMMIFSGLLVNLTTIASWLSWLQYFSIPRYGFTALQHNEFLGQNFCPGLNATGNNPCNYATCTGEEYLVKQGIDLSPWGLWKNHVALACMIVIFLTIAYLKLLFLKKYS
Cytochrome P450 2C19 (Homo sapiens), sequence (P33261 whole entry, looked up): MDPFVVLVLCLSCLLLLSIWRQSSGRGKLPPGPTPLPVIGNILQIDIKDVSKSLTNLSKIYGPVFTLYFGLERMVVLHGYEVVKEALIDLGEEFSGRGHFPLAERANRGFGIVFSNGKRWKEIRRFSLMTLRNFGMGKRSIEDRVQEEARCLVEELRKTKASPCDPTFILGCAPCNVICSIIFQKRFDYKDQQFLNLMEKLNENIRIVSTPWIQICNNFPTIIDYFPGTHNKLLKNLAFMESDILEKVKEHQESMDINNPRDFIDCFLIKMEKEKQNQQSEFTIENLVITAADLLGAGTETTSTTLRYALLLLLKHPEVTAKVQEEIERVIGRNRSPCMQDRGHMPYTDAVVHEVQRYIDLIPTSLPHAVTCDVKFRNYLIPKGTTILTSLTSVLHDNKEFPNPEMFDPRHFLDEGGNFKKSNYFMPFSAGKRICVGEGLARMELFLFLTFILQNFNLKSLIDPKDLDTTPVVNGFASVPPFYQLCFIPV

Cc1occc1C(=O)Nc1ccc(C(=O)N2CCC(F)(F)/C(=C\C(=O)N3CCC(N4CCCCC4)CC3)c3ccccc32)cc1
inactive: [1] | [5] | [6] | [7] | BCL2L11 (gene 10018) | [10] | [11] | Caspase-3 (Homo sapiens) | [12] | [13]
active: [2] 53.2 µM | [3] 31.2 µM | [4] 46.7 µM | [8] 44.8 µM | [9] 39 µM | [14] 47.4 µM | [15] 43.7 µM | CYP2C8 (gene 1558) 56.5 µM

O=C(Nc1ccc(Cl)cc1)Nc1ccc(Cl)c(Cl)c1
inactive: [5] | [8] | BCL2L11 (gene 10018) | [12] | [13]
active: [1] 12.4 µM | [2] 17.5 µM | [3] 18.5 µM | [6] 29.2 µM | [7] 22.6 µM | [9] 21.4 µM | [10] 11.9 µM | Caspase-3 (Homo sapiens) 13.3 µM | [14] 19.2 µM | [15] 22.6 µM | CYP2C8 (gene 1558) 87.1 µM

Clc1ccccc1C(c1ccccc1)(c1ccccc1)n1ccnc1
inactive: [11] | Caspase-3 (Homo sapiens) | [12] | [13]
active: [1] 37.5 µM | [2] 8.91 µM | [3] 60 µM | [4] 9.09 µM | [5] 91.3 µM | [6] 12.3 µM | [7] 93 µM | [8] 20.1 µM | BCL2L11 (gene 10018) 50 µM | [9] 20.8 µM | [10] 23 µM | [14] 26 µM | [15] 27.4 µM | CYP2C8 (gene 1558) 23.9 µM
